What all share (details): mRNA level, 48 h; actives raise or lower the signal
Read-out in assay [1]: MicroRNA 122 (MIR122), gene 406906
In words: LTEA_HepaRG_MIR122: Life Technologies and Expression Analysis (LTEA) Assay for MicroRNA 122 (MIR122) using HepaRG (AID 2283516). Further: the transcript read is the microRNA miR-122. The gist of the method: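 Expression measured by microfluidic qRT-PCR with three housekeeping genes for normalisation, after 48 h treatment of HepaRG cultures. Eight concentrations (top 100 uM, half-log steps, 0.5% DMSO vehicle) in duplicate; gain or loss fitted relative to vehicle.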

Read-out in assay [2]: matrix metalloproteinase-10 (MMP10), MMP10 (gene 4319)
In words: LTEA_HepaRG_MMP10: Life Technologies and Expression Analysis (LTEA) Assay for matrix metalloproteinase-10 (MMP10) using HepaRG (AID 2283517). The essentials:
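Expression measured by TaqMan qRT-PCR with ACTB/GAPDH/POLR2A normalisation after 48 h chemical exposure of HepaRG cells. Eight half-log concentrations, top 100 uM, 0.5% DMSO vehicle, duplicates; gain or loss fitted against vehicle.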

Read-out in the next assay: MYC, MYC (gene 4609)
The assay can be described thus: LTEA_HepaRG_MYC: Life Technologies and Expression Analysis (LTEA) Assay for MYC using HepaRG (AID 2283518). The gist of the method: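 Differentiated human HepaRG cells, plated 48 h then switched to serum-free induction medium, were exposed in duplicate for 48 h to 8-point half-log series up to 100 uM in 0.5% DMSO. MYC mRNA measured by qRT-PCR, normalized to ACTB/GAPDH/POLR2A.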

Read-out in assay [3]: matrix metalloproteinase-3 (MMP3), MMP3 (gene 4314)
In words: LTEA_HepaRG_MMP3: Life Technologies and Expression Analysis (LTEA) Assay for matrix metalloproteinase-3 (MMP3) using HepaRG (AID 2283519). The gist of the method: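 Fluidigm-based TaqMan qRT-PCR, normalized to ACTB, GAPDH and POLR2A and fitted bidirectionally versus 0.5% DMSO, measured transcript levels. Treatment: duplicate 48 h exposures of HepaRG cells, ~100,000/well, to eight half-log concentrations topping at 100 uM.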

Read-out in assay [4]: Paternally Expressed 10 (PEG10), PEG10 (gene 23089)
The assay can be described thus: LTEA_HepaRG_PEG10: Life Technologies and Expression Analysis (LTEA) Assay for Paternally Expressed 10 (PEG10) using HepaRG (AID 2283520).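 On AC50: PEG10 transcript by qRT-PCR normalised to ACTB GAPDH and POLR2A.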 The gist of the method:
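PEG10 transcript measured by Fluidigm qRT-PCR, normalized to three housekeeping genes, in HepaRG cells treated 48 h (highest 100 uM, half-log steps, 0.5% DMSO vehicle). Cells plated 48 h before switching to serum-free induction medium.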

Read-out in assay [5]: Nuclear factor NF-kappa-B p105 subunit (Homo sapiens) (UniProt P19838)
In words: LTEA_HepaRG_NFKB1: Life Technologies and Expression Analysis (LTEA) Assay for Nuclear Factor Kappa B Subunit 1 (NFKB1) using HepaRG (AID 2283521).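 Further: TaqMan qRT-PCR transcript normalised to ACTB GAPDH and POLR2A housekeeping genes.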 The gist of the method:
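Human HepaRG cells receive eight half-log concentrations, highest 100 uM, for 48 h. NFKB1 expression is then quantified by qRT-PCR and analysed for up- or down-regulation relative to 0.5% DMSO vehicle.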

Read-out in assay [6]: Phosphatase and tensin (PTEN), PTEN (gene 5728)
In words: LTEA_HepaRG_PTEN: Life Technologies and Expression Analysis (LTEA) Assay for Phosphatase and tensin (PTEN) using HepaRG (AID 2283523). The essentials: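 Read-out: TaqMan qRT-PCR of PTEN transcript, normalized to three housekeeping genes, fitted in both directions against 0.5% DMSO. Differentiated human HepaRG cultures received chemicals for 48 h, eight-point half-log series topping at 100 uM.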

Read-out in assay [7]: solute carrier (SLC22A1), SLC22A1 (gene 6580)
The assay can be described thus: LTEA_HepaRG_SLC22A1: Life Technologies and Expression Analysis (LTEA) Assay for solute carrier (SLC22A1) using HepaRG (AID 2283524). The gist of the method:
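Transcript level of SLC22A1 quantified by qRT-PCR (normalized to three housekeeping genes) after 48 h chemical exposure of HepaRG cells, eight concentrations up to 100 µM, half-log steps, 0.5% DMSO vehicle. Gain or loss relative to DMSO fitted bidirectionally.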

Read-out in assay [8]: Pyruvate Dehydrogenase Kinase 4 (PDK4), PDK4 (gene 5166)
In words: LTEA_HepaRG_PDK4: Life Technologies and Expression Analysis (LTEA) Assay for Pyruvate Dehydrogenase Kinase 4 (PDK4) using HepaRG (AID 2283525). The essentials:
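Readout is qRT-PCR of PDK4 transcript, normalized to three housekeeping genes, with bidirectional fitting against 0.5% DMSO vehicle. Differentiated HepaRG cells were treated 48 h in serum-free induction medium, duplicate wells, eight-point half-log series topping at 100 uM.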

Read-out in assay [9]: Protein phosphatase 2A (PPP2R4), PTPA (gene 5524)
In words: LTEA_HepaRG_PPP2R4: Life Technologies and Expression Analysis (LTEA) Assay for Protein phosphatase 2A (PPP2R4) using HepaRG (AID 2283522). The essentials:
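Expression was quantified by Fluidigm qRT-PCR normalised to three housekeeping genes after 48 h treatment. Human HepaRG cells received an 8-point series from 100 µM downward by half-logs, in duplicate with 0.5% DMSO vehicle and 1 mM phenobarbital as induction control.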

Activity calls are given as the source filed them. How the source made its calls: active means hit-call score of the fitted dose curve at least 0.9, where 1 is the maximum; inactive means score below 0.9.

Sequence of Nuclear factor NF-kappa-B p105 subunit (Homo sapiens) (P19838 whole entry, looked up): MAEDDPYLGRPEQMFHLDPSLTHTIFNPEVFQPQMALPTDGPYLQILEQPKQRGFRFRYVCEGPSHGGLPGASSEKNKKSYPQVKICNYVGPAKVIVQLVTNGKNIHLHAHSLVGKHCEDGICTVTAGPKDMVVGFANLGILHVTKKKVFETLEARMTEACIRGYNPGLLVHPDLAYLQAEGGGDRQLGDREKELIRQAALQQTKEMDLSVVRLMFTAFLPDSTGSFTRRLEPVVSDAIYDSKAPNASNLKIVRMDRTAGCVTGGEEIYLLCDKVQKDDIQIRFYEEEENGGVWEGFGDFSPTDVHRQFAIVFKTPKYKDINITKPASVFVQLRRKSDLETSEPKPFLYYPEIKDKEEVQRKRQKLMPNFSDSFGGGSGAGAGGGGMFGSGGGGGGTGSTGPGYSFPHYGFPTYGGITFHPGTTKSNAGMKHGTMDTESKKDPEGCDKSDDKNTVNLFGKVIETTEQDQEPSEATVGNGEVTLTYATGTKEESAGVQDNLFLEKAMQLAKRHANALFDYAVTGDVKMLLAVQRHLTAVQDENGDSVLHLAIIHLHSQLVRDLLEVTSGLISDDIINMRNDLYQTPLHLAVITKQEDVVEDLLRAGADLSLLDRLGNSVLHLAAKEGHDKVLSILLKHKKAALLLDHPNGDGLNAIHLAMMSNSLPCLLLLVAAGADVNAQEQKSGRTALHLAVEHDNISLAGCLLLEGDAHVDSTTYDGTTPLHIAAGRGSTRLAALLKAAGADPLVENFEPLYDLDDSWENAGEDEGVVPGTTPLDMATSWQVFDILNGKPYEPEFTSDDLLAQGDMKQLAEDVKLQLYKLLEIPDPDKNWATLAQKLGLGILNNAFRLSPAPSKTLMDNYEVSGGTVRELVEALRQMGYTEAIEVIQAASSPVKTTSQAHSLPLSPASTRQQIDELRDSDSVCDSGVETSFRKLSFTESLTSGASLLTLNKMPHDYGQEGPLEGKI

For orientation: AC50 means the concentration at which the activity in the assay is half-maximal. Regarding `COc1cc(C(C)C)c2c(c1)S(=O)(=O)N(COc1cc(=O)n3cccc(OCCN4CCCCC4)c3n1)C2=O`, the AC50 in assay [1] was 23.4 µM (active); in [2], 21.1 µM (active); in assay [3] it was 19.7 µM (active); in [4], 19.5 µM (active); in assay [6] it was 22.6 µM (active); in assay [7], 20.8 µM (active). The outcome is “inactive” with MYC, MYC (gene 4609); “inactive” in assay [5]; “inactive” in assay [8].

As for `COCc1nnc(-c2ccc[n+]([O-])c2)n1-c1c(Cl)c(Cl)cc2[nH]c(=O)c(=O)[nH]c12`, the outcome in assay [1] was “inactive”; in [2], “inactive”; in the assay with MYC, MYC (gene 4609), “inactive”; in assay [3] it was “inactive”; in assay [4], “inactive”; in assay [6], “inactive”. Also, the outcome in assay [7] and in assay [8] was inactive.

As for `OCCNCCO`, the outcome was “inactive” in assay [1]; “inactive” in [2]; “inactive” with MYC, MYC (gene 4609); “inactive” in [3]; “inactive” in assay [4]; “inactive” in [9]. Besides, in assay [6], the compound was classed as inactive. The AC50 in assay [7] and in assay [8] was 50 µM (active) throughout.

With `CC(C)c1nnc2ccc(-c3ocnc3-c3cc(F)ccc3F)cn12`, the AC50 was 50 µM (active) in [1], 7.09 µM (active) in assay [3] and 15.4 µM (active) in [7]. The outcome in assay [2] was “inactive”; with MYC, MYC (gene 4609) it was “inactive”; in assay [4], “inactive”; in [9], “inactive”; in assay [6] it was “inactive”; in assay [8], “inactive”.

For the compound `OC(Cn1cncn1)(Cn1cncn1)c1ccc(F)cc1F`, the outcome is “inactive” in assay [1]; “inactive” in assay [2]; “inactive” with MYC, MYC (gene 4609); “inactive” in assay [3]; “inactive” in assay [4]; “inactive” in assay [5]. Besides, the call in [6], in [7] and in [8] was inactive.

For `Nc1ccn([C@@H]2O[C@H](CO)[C@@H](O)[C@@H]2O)c(=O)n1`, the outcome in [1] was “inactive”; in assay [2], “inactive”; in the assay with MYC, MYC (gene 4609), “inactive”; in assay [3], “inactive”; in [4], “inactive”; in [6] it was “inactive”. Besides, the compound was called inactive in assay [7] and in assay [8].

Turning to `O=c1[nH]cnc2c1ncn2[C@H]1CC[C@@H](CO)O1`, the outcome in assay [1] was “inactive”; in assay [2] it was “inactive”; with MYC, MYC (gene 4609) it was “inactive”; in [3] it was “inactive”; in [4] it was “inactive”; in assay [6], “inactive”. Also, the call in assay [7] and in assay [8] was inactive.

As to `CCCCCCCCN(C)C`, the outcome was “inactive” in assay [1]; “inactive” in assay [2]; “inactive” with MYC, MYC (gene 4609); “inactive” in assay [3]; “inactive” in assay [4]; “inactive” in [9]. Moreover, the outcome in assay [6], in assay [7] and in assay [8] was inactive.

As for `Cn1c(=O)c2[nH]cnc2n(C)c1=O`, the outcome in assay [1] is “inactive”; in assay [2], “inactive”; with MYC, MYC (gene 4609), “inactive”; in [3] it was “inactive”; in assay [4] it was “inactive”; in [5] it was “inactive”. In addition, the result in [6], in assay [7] and in assay [8] was inactive.

In the case of `C[C@@H](Oc1ccc(CNC(=O)c2cccnc2Oc2ccc3c(c2)OCO3)c(F)c1)C(=O)O`, the outcome in assay [1] is “inactive”; in assay [2], “inactive”; with MYC, MYC (gene 4609) it was “inactive”; in [4] it was “inactive”; in assay [5], “inactive”; in assay [9], “inactive”. Also, the result in assay [6] and in assay [7] was inactive. Also, in assay [8], the AC50 was 50 µM (active).

`CCCOc1ccc(S(=O)(=O)N2CCN(CC)CC2)cc1-c1nc2c(CC)n(Cc3ccccn3)nc2c(=O)[nH]1`: the outcome in assay [1] is “inactive”; in [2], “inactive”; with MYC, MYC (gene 4609), “inactive”; in assay [3], “inactive”; in assay [4] it was “inactive”; in [5], “inactive”. In addition, the compound was classed as inactive in assay [6] and in [7]. Further, the AC50 in [8] was 31.3 µM (active).

With `CCc1cccc(CC)c1N`, the outcome in [1] was “inactive”; in [2], “inactive”; with MYC, MYC (gene 4609) it was “inactive”; in assay [3], “inactive”; in assay [4], “inactive”; in [9], “inactive”. The compound was called inactive in assay [6], in assay [7] and in [8].

Turning to `CC(C)C(=O)Nc1ccc([N+](=O)[O-])c(C(F)(F)F)c1`, the AC50 in assay [1] is 60.8 µM (active); in assay [2] it was 50 µM (active); with MYC, MYC (gene 4609) it was 50 µM (active); in assay [3], 79.6 µM (active); in assay [4], 13.5 µM (active); in assay [7], 45.4 µM (active). For the same compound, the AC50 in assay [8] was 9.61 µM (active). Moreover, the call in assay [6] was inactive.

On to `CCCCCCCCCCCCCCCCOS(=O)(=O)O`, for which the outcome in [1] is “inactive”; in assay [2] it was “inactive”; in the assay with MYC, MYC (gene 4609), “inactive”; in assay [3] it was “inactive”; in assay [4] it was “inactive”; in [9] it was “inactive”. Further, in assay [6], the outcome was inactive. Besides, the AC50 in assay [7] was 38.6 µM (active); in assay [8], 10.8 µM (active).

`CCOc1ccc2[nH]cc(C(=O)NCc3ccccc3)c(=O)c2n1`: the outcome in [1] was “inactive”; in assay [2], “inactive”; with MYC, MYC (gene 4609), “inactive”; in assay [3], “inactive”; in [6], “inactive”; in assay [7], “inactive”. In addition, the call in [8] was inactive. Further, the AC50 in assay [4] is 50 µM (active).

Take `Cc1ncc([C@@H](CCCCCCc2ccc3c(n2)NCCC3)CC(=O)O)cn1`: the outcome in assay [1] is “inactive”; in assay [2], “inactive”; in the assay with MYC, MYC (gene 4609), “inactive”; in [4], “inactive”; in [6], “inactive”; in [7], “inactive”. Also, the AC50 in [3] is 0.145 µM (active); in assay [8] it was 0.317 µM (active).

For `OCC(CO)(CO)CO`, the outcome is “inactive” in [1]; “inactive” in assay [2]; “inactive” with MYC, MYC (gene 4609); “inactive” in assay [3]; “inactive” in assay [4]; “inactive” in assay [6]. For the same compound, the compound was called inactive in [7] and in assay [8].

On to `COc1cc2c(c(OC)c1OC)-c1ccc(OC)c(=O)cc1[C@@H](NC(C)=O)CC2`, for which the AC50 in assay [1] is 0.113 µM (active); in assay [2], 0.0147 µM (active); with MYC, MYC (gene 4609), 0.144 µM (active); in assay [3] it was 0.152 µM (active); in assay [4], 0.112 µM (active); in assay [7], 0.105 µM (active). Further, the AC50 in assay [8] is 0.0626 µM (active). In addition, the compound was called inactive in [5] and in assay [6].

These data come from PubChem BioAssay (EPA / NIEHS).
